HEK cytotox = kills HEK 293 cells | HEK 293 viability, ATP luminescence (CellTiter-Glo), 48-72 h | Potency, µM (titrated, usually from 115 µM), actives largely listed as inhibitors | 94,000 compounds, 6.6% hits; also: nearly all actives have a fitted effect of over 60% in size
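Viability of HEK 293 cells, plated at 250 cells/well, was judged by cellular ATP after compound treatment for 48 or 72 hr. Luminescence was imaged 10 min after CellTiter-Glo addition at room temperature.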
FLuc inh = inhibitors of firefly (Photinus pyralis) luciferase. P08659. purified P. pyralis luciferase, luminescence, biochemical. Potency, µM (titrated, usually from 115 µM), most hits filed as inhibitors. 76,000 compounds, 2.5% hits; also: nearly all actives have a fitted effect of over 65% in size
Target sequence (P08659 whole entry, looked up): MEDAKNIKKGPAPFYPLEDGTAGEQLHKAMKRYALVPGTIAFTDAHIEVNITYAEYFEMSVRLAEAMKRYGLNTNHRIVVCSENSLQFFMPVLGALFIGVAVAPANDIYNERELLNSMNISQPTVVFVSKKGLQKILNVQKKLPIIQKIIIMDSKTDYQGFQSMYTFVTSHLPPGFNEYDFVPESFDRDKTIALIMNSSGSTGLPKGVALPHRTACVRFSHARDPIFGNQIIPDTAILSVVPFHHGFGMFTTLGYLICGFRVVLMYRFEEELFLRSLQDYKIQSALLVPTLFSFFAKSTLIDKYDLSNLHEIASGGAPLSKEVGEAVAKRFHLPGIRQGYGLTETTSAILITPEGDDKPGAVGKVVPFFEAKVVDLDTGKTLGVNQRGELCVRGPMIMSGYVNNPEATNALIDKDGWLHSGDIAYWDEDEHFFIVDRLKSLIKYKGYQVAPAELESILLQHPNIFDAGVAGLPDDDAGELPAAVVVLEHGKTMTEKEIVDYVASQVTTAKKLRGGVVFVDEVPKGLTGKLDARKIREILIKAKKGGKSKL
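Purified P. pyralis luciferase (10nM final) in 50mM Tris acetate pH 7.5, 10mM Mg acetate, 0.01% Tween-20, 0.05% BSA with 10uM D-luciferin and 10uM ATP. Compounds titrated qHTS. Luminescence imaged on CCD.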
HEK293 viab = reduces viability of HEK-293 SNCA reporter cells. HEK-293-SNCA-luc viability, GF-AFC fluorescence, 24 h. 150,000 compounds, 0.12% hits. Potency, µM (doses to about 57.1 µM), hits mostly cytotoxic. AID 1671193; also: nearly all actives have a fitted effect of over 30% in size
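Cytotoxicity counterscreen: after 24 h compound treatment of genome-edited SNCA-luciferase HEK-293 cells, live-cell protease substrate GF-AFC read by fluorescence after 30 min; activity scaled between DMSO (0%) and medium-only (-100%), curves Hill-fitted.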
SNCA expr inhib = SNCA gene expression inhibition | Potency, µM (top dose mostly 57.2 µM), hits mostly inhibitors | HEK-293 SNCA-luciferase knock-in, luminescence, 24 h | 140,000 compounds, 0.17% hits; also: nearly all actives have a fitted effect of over 45% in size
hNpr1 antagonist = antagonists of human natriuretic peptide receptor Npr1; HEK293 hNpr1 GloSensor cGMP, ANP-stimulated luminescence; P16066; Potency, µM (series often up to 46.3 µM), most hits filed as inhibitors; 76,000 compounds, 1.6% hits; calls by dose curve; also: nearly all actives have a fitted effect of over 60% in size
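HEK293 cells stably expressing human Npr1 and cGMP GloSensor pGS-40F, loaded 2 h with 2% GloSensor reagent, given compound 30 min at room temperature. Luminescence read before and 20 min after 0.1 nM hNppA.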
3T3 cytotox = NIH 3T3 cell cytotoxicity. NIH 3T3 viability, CellTiter-Glo ATP luminescence, 48-72 h. AID 1345082. 94,000 compounds, 4.3% hits. Potency, µM (doses to about 96.7 µM), most hits filed as inhibitors; also: nearly all actives have a fitted effect of over 55% in size
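NIH 3T3 cells at 400 cells/well received 23 nL of compound by pintool and were incubated 48 or 72 h at 37 °C. Viability was read as ATP-coupled CellTiter-Glo luminescence.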
Hits are given with their value; n = inactive; u = inconclusive; x = no result shown; ! = not confirmed by another sample; [ ] = remark or other dose. Rows were chosen to be rich in hits. Some 7.2% of all compounds tested hit in one or more screens of this group. Unless noted, calls follow the shape of the dose curve; as a rule, active = well fitted curve in the direction sought with a large enough effect; inconclusive = small, poorly fitted or top-dose-only effect, or another doubt; inactive = no such curve, though single readings can be large; an effect the other way counts as inactive or inconclusive.

SMILES | HEK cytotox | FLuc inh | HEK293 viab | SNCA expr inhib | hNpr1 antagonist | 3T3 cytotox
COCCCNC(=O)c1cn2cc(-c3ccc(OC)cc3)sc2n1 | 79µM | x | n | n | x | 40µM
O=C(NCCc1ccccn1)c1ccc(OC2CCNCC2)nc1 | u | 7.9µM | n | u | u | u
Cn1cc(-c2ccnc(N3CCOCC3)c2)c2nc(COc3ccc(Cl)cc3)cn2c1=O | u | u | u | u | u | 28.2µM
CN(C(=O)CSc1nc2ccc(NC(=O)c3ccccc3)cc2s1)c1ccccc1 | x | x | u | n | x | x
Cc1cc(C)c(CNC(=O)c2nc(-c3ccccc3)cc3c2ccn3C(C)C)c(=O)[nH]1 | u | n | n | n | n | u
CN1CCCCCC(O)c2cc(C(=O)NCCc3ccccn3)ccc21 (stereo unspecified) | u | 44.7µM | n | n | n | 31.6µM
COc1ccc(NC(=O)O[C@@H]2CC[C@]3(C)C(CC[C@H]4OC(=O)C[C@H]43)[C@]2(C)CO)cc1 (stereo partly specified) | u | n | n | n | n | n
CC(C)(C)c1ccc(C(=O)N2CCN(C(=O)c3nnn4c3COC(c3ccc(F)cc3)C4)CC2)cc1 (stereo unspecified) | u | n | n | n | n | u
COc1ccc(-c2ccc3ncc(Nc4ccncc4)n3n2)cc1OC | 79.4µM | n | n | n | n | 35.5µM
Cc1ccc(C2Cn3cnc(C(=O)N4CCC(C(=O)NCc5cccc(F)c5)CC4)c3CO2)cc1 (stereo unspecified) | n | 50µM | n | n | n | n
COc1ccc(CC(=O)NC2CCCN(Cc3ccc(-c4cccc(OC)c4)cc3)C2)cc1 (stereo unspecified) | 25.1µM | x | x | x | x | 35.5µM
COc1ccccc1-c1ccc2c(C(=O)N3CCN(c4ncccn4)CC3)nn(C)c2n1 | u | x | n | n | x | n
Cc1cc(C)cc(-c2ccc(CN3CCCC3C(=O)NCc3cccnc3)cc2)c1 (stereo unspecified) | 50.1µM | x | n | n | x | u
CCNC(=O)N1CCCC(Cc2noc(-c3ccccc3)n2)C1 (stereo unspecified) | 31.6µM | u | n | n | n | n
CS(=O)(=O)N1CCC(Cc2ccc(C(=O)NCCc3ccccc3)cc2)CC1 | 11µM | x | n | n | x | u
COCCNC(=O)c1cccc2c1CCN2C(=O)C1CC1 | n | n | n | n | n | n
C[C@@]1(O)CCN(C(=O)CCc2ccc(-c3cccs3)o2)C[C@@H]1O | n | n | n | n | n | n
CC(=O)Nc1ccc(NC(=O)Cn2cccc2-c2nc(-c3ccccc3)no2)cc1 | u | n | n | n | n | n
Cc1ccc2c(c1)N(CCC(=O)NCc1ccc(F)cc1)C(=O)CO2 | x | x | n | n | x | x
COC(=O)N(C)C1CCCc2ccccc21 (stereo unspecified) | u | n | n | n | n | n
O=C1c2cnc(-c3ccsc3)nc2OCCN1c1cccc(C(F)(F)F)c1 | 100µM | 63µM | n | n | u | 112µM
Cc1cccc(CNC(=O)C2CCN(C(=O)c3ncn4c3COC(c3ccc(F)cc3)C4)CC2)c1 (stereo unspecified) | n | 45µM | n | n | n | n
Cn1cc(-c2cccc(OC(F)(F)F)c2)c2nc(CN3CCNC(=O)C3)cn2c1=O | n | n | n | n | n | 100µM
CCn1cc(C(=O)N2CCn3nc(C(=O)Nc4ccccc4)cc3C2)c(C)n1 | u | n | n | n | n | n
CC1=C[C@@H](CNC(=O)c2cnccn2)[C@H](C(C)C)C[C@H]1CC(=O)NCCN1CCOCC1 | n | n | n | n | n | n
SMILES | HEK cytotox | FLuc inh | HEK293 viab | SNCA expr inhib | hNpr1 antagonist | 3T3 cytotox
COc1ccccc1Nc1ccnc(N2CCCC(C(=O)N3CCCCC3)C2)n1 (stereo unspecified) | 35µM | x | u | n | x | 35µM
O=[S+]([O-])(Nc1cccnc1)c1ccc2c(c1)OCCN(Cc1ccncc1F)C2 | n | n | n | n | n | 35µM
COc1cccc(-c2ccc(CN3CCCC(N[S+](=O)([O-])c4ccccc4)C3)cc2)c1 (stereo unspecified) | 22.4µM | x | n | n | x | 39.8µM
CN(C)c1cccc(Oc2nnnn2[C@H]2CO[C@H]3[C@@H]2OC[C@@H]3NC(=S)Nc2cccc(C#N)c2)c1 | 44.7µM | n | n | u | n | u
CC[C@@H]1[C@@H](NC(=O)CCc2c(C)nc3ncnn3c2C)[C@@H]2CCO[C@H]12 | n | n | n | n | n | n
CCN1c2cc(C(=O)Nc3ccc(F)cc3)ccc2C(=O)N2CCCCCC21 (stereo unspecified) | u | n | n[12.5 µM] | n | n | u
Cc1cccc(NC(=O)c2ccc3c(c2)N(C)C2CCCN2C3=O)c1C (stereo unspecified) | n | n | u | n | n | n
Cc1ccc(CNC(=O)c2nc(SCc3ccccc3F)ncc2Cl)cc1 | x | x | n | n | x | x
O=C(c1ccc2ncccc2c1)N1CCCN(c2cc(-c3ccc(Cl)cc3)[nH]n2)CC1 | 35µM | n | n | n | u | u
O=C(O)CC1(CC(=O)N[C@H]2CO[C@H]3[C@@H]2OC[C@@H]3n2nnnc2Oc2cccc(N3CCOCC3)c2)CCCC1 | n | n | n | n | n | n
O=C1CCN(C(=O)c2ccccn2)CCCC(c2nc(-c3ccccc3)no2)CCN1 (stereo unspecified) | n | u | n | n | n | n
COc1ccc(C)cc1NC(=O)C1CCN(c2cnc3nc(C)c(C)nc3c2)CC1 | u | u | n | n | n | n
O=C(c1ccccc1)N1Cc2ccccc2CC2(CCN(Cc3ccccn3)C2)C1 (stereo unspecified) | n | x | u | n | x | n
COc1ccccc1CN1CCCn2nc(C)c(-c3ccccc3[S+](C)(=O)[O-])c21 | 44.7µM | n | n | u | n | 35.5µM
CC(C)C1c2nccn2CCCN1C(=O)c1ccc(C#N)cc1 (stereo unspecified) | n | n | n | n | n | n
CNC(=O)C(C)Cn1ccnc1-c1cccc(CN(C)C)c1 (stereo unspecified) | n | n | n | n | n | n
COC(=O)NC1CCN(Cc2cccc(-c3cccc(C)c3)c2)CC1 | u | x | n | u | x | u
COc1ccc2nc(C[C@@H]3C[C@@H](C(C)C)[C@H](CNC(=O)C4CCCCC4)C=C3C)[nH]c2c1 | 50.1µM | n | u | u | n | 56.2µM
COc1cccc(C(=O)N2CCC3(CC2)NC(=O)N(Cc2ccccc2)C3=O)c1OC | n | n | n | n | n | n
COc1ccc(OC)c(S(=O)(=O)N[C@H]2CO[C@H]3[C@@H]2OC[C@H]3OC(=O)Nc2cccc(C(C)=O)c2)c1 | n | n | n | n | n | n
CC(C)CC(=O)N1CCC(N2C(=O)C3(CCCC3)C2c2ccccc2)CC1 (stereo unspecified) | u | n | n[12.5 µM] | n | n | 45µM
COc1cc(OC)cc(C(=O)N2CCC(Cc3nc(-c4cnccn4)no3)CC2)c1 | n | n | n | n | n | n
NCc1cccc(-c2ccc(O)cc2)c1 | n | x | n | n | x | n

Assay outcomes from PubChem BioAssay.
